Sampled rows, rich in hits. Any-hit rate of the full collection: about 4.2%.
tim23-1 inh = tim23-1 yeast growth inhibition. S. cerevisiae tim23-1 growth, BacTiter-Glo luminescence, 24 h. inhibition, % at 20 µM. 1.3% of 330,000 active. AID 463212;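 active = growth inhibition of the mutant yeast at or above 50%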;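 also: temperature-sensitive mutant grown at 25 °C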
NALP3 yeast inh = NALP3 inhibition in yeast; inhibition, % at 10 µM; Yeast reconstituted NLRP3/ASC/caspase-1, beta-gal luminescence, 24 h; 0.39% of 330,000 active;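 active = inhibition of 50% or more; inactive = inhibition below 50%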
PfHsp90 set2 = reduces growth (ATP signal) of yeast expressing P. falciparum Hsp90; inhibition, % at 9.4 µM; S. cerevisiae expressing PfHsp90, BacTiter-Glo ATP, 48 h; yeast lacking PDR1 and PDR3 efflux regulators; 0.32% of 310,000 active;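 active = every replicate shows inhibition above about 80%, whatever the replicate mean, limit read from the data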
TIM10 inh = growth inhibitors of TIM10 yeast strain. S. cerevisiae TIM10 strain growth, BacTiter-Glo luminescence, 24 h. inhibition, % at 10 µM. 1.4% of 330,000 active. AID 463195;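 active = inhibition of 40% or more at the single tested concentration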;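 also: wild-type TIM10 isogenic control strain grown at permissive 25 °C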
tim10-1 inh = inhibits growth of tim10-1 mutant yeast. inhibition, % at 20 µM. AID 463190. S. cerevisiae tim10-1 ts strain growth, BacTiter-Glo, 24 h. 2.2% of 330,000 active;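 active = inhibition of at least 40%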;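 also: mutant grown at 25 °C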
NALP1 inh = blocks the NALP1 inflammasome reconstituted in yeast | S. cerevisiae NALP1/ASC/caspase-1 growth, X-gal OD620, 72 h | inhibition, % at 10 µM | 0.61% of 280,000 active | AID 2071; in the data active = inhibition mostly above about 24%, no sharp cut-off; inactive = mostly below about 32%
A number is an active result.

What do the screens show for `CC[n+]1c(/C=C/c2ccc(N(C)C)cc2)ccc2ccccc21`?
PfHsp90 set2: inactive; NALP1 inh: 92

How did Cc1cc(Br)c(NC(=O)c2c(-c3c(Cl)cccc3Cl)noc2C)c(Br)c1 do in these assays?
tim23-1 inh: inactive; NALP3 yeast inh: inactive; PfHsp90 set2: inactive; TIM10 inh: inactive; tim10-1 inh: inactive; NALP1 inh: inactive

What do the screens show for `O=C1CN=C(Nc2ccccc2Cl)N1c1ccccc1`?
tim23-1 inh: inactive; NALP3 yeast inh: inactive; PfHsp90 set2: inactive; TIM10 inh: inactive; tim10-1 inh: inactive; NALP1 inh: 33.8

How did COc1ccccc1NC(=O)Cc1nnc(SCC(=O)NC2CCCCC2)n1C do in these assays?
tim23-1 inh: inactive; NALP3 yeast inh: inactive; PfHsp90 set2: inactive; TIM10 inh: inactive; tim10-1 inh: inactive; NALP1 inh: inactive

What do the screens show for `Cc1cc(C(=O)NCCC(c2ccccc2)c2ccccc2)c(C)o1`?
tim23-1 inh: inactive; NALP3 yeast inh: inactive; PfHsp90 set2: inactive; TIM10 inh: inactive; tim10-1 inh: inactive; NALP1 inh: 40

Results for C#CCNC(=O)C1=C[C@H](C2CCCCC2)[C@@H](CCCO)[C@H](OCC)O1 ?
tim23-1 inh: inactive; NALP3 yeast inh: inactive; PfHsp90 set2: inactive; TIM10 inh: inactive; tim10-1 inh: inactive; NALP1 inh: inactive

How did CCN(CC(=O)NC(=O)NC1CCCC1)Cc1ccccc1 do in these assays?
tim23-1 inh: inactive; NALP3 yeast inh: inactive; PfHsp90 set2: inactive; TIM10 inh: inactive; tim10-1 inh: inactive

What do the screens show for `CC(=O)Nn1cnc2c(c1=O)C1(CCCC1)Cc1ccccc1-2`?
tim23-1 inh: inactive; NALP3 yeast inh: inactive; PfHsp90 set2: inactive; TIM10 inh: inactive; tim10-1 inh: inactive

How did CN1CCOc2cc(S(=O)(=O)Nc3ccc(F)cc3)ccc21 do in these assays?
tim23-1 inh: inactive; NALP3 yeast inh: inactive; PfHsp90 set2: inactive; TIM10 inh: inactive; tim10-1 inh: inactive; NALP1 inh: 26.1

Results for Cc1cc(C)cc(Nc2nc3c([nH]2)c(=O)n(C)c(=O)n3C)c1 ?
tim23-1 inh: inactive; NALP3 yeast inh: inactive; PfHsp90 set2: inactive; TIM10 inh: inactive; tim10-1 inh: inactive; NALP1 inh: 31.5

What do the screens show for `CCOC(=O)N1CCN(C(=O)c2ccc(NC(C)=O)cc2)CC1`?
tim23-1 inh: inactive; NALP3 yeast inh: inactive; PfHsp90 set2: inactive; TIM10 inh: inactive; tim10-1 inh: inactive; NALP1 inh: inactive

Results for C=CCn1c(-c2cccs2)nc2ccccc21 ?
tim23-1 inh: inactive; NALP3 yeast inh: inactive; PfHsp90 set2: inactive; TIM10 inh: inactive; tim10-1 inh: inactive; NALP1 inh: 24.6

How did Cc1cc(C)n2nc(CC#N)c(C#N)c2n1 do in these assays?
tim23-1 inh: inactive; NALP3 yeast inh: inactive; PfHsp90 set2: inactive; TIM10 inh: inactive; tim10-1 inh: inactive; NALP1 inh: inactive

What do the screens show for `COc1ccc(NC(=O)c2cc3cccc(OC)c3oc2=Nc2ccc(C(=O)O)cc2)cc1OC`?
PfHsp90 set2: inactive; NALP1 inh: 28

Results for O=C(Cn1nc(-c2cccc([N+](=O)[O-])c2)c2ccccc2c1=O)NCC1CCCO1 (stereo not given) ?
tim23-1 inh: inactive; NALP3 yeast inh: inactive; PfHsp90 set2: inactive; TIM10 inh: inactive; tim10-1 inh: inactive; NALP1 inh: inactive

How did O=C1NCCN(CC2CCN(CCc3ccc(Cl)c(Cl)c3)CC2)C1=O do in these assays?
PfHsp90 set2: inactive

What do the screens show for `Cc1ccc(OCC(=O)N/N=C\c2ccc(C)o2)c([N+](=O)[O-])c1`?
PfHsp90 set2: inactive; NALP1 inh: inactive

How did Cc1c([N+](=O)[O-])c(C(=O)N2CCCC2)nn1C do in these assays?
tim23-1 inh: inactive; NALP3 yeast inh: inactive; PfHsp90 set2: inactive; TIM10 inh: inactive; tim10-1 inh: inactive; NALP1 inh: inactive

Results for COc1ccc(S(=O)(=O)N2CCCC(C(=O)NCc3ccncc3)C2)cc1Cl (stereo not given) ?
tim23-1 inh: inactive; NALP3 yeast inh: inactive; PfHsp90 set2: inactive; TIM10 inh: inactive; tim10-1 inh: inactive; NALP1 inh: 26.5

Results for Cc1c(Cl)cccc1NC(=S)N1CCCN(Cc2ccc(F)cc2)C1 ?
tim23-1 inh: inactive; NALP3 yeast inh: inactive; PfHsp90 set2: inactive; TIM10 inh: inactive; tim10-1 inh: inactive; NALP1 inh: inactive

How did Cc1nc2cccc(C(=O)NC3CCCCC3)c2o1 do in these assays?
tim23-1 inh: inactive; NALP3 yeast inh: inactive; PfHsp90 set2: inactive; TIM10 inh: inactive; tim10-1 inh: inactive; NALP1 inh: 32

How did CCCC[n+]1c(-c2ccc(Cl)cc2Cl)csc1Nc1ccccc1 do in these assays?
tim23-1 inh: inactive; NALP3 yeast inh: inactive; PfHsp90 set2: inactive; TIM10 inh: inactive; tim10-1 inh: inactive; NALP1 inh: inactive

What do the screens show for `CCn1c(SCC(=O)Nc2cc(C)on2)nnc1-c1ccco1`?
tim23-1 inh: inactive; NALP3 yeast inh: inactive; PfHsp90 set2: inactive; TIM10 inh: inactive; tim10-1 inh: inactive; NALP1 inh: 39

What do the screens show for `Cc1cnc(C(=O)NC2CCSc3ccccc32)cn1` (stereo not given)?
tim23-1 inh: inactive; NALP3 yeast inh: inactive; PfHsp90 set2: inactive; TIM10 inh: inactive; tim10-1 inh: inactive; NALP1 inh: inactive

How did Cc1c(CCOC(=O)c2cccc([N+](=O)[O-])c2)sc[n+]1CC(=O)c1ccccc1 do in these assays?
tim23-1 inh: inactive; NALP3 yeast inh: inactive; PfHsp90 set2: inactive; TIM10 inh: inactive; tim10-1 inh: inactive; NALP1 inh: inactive

Results for O=C(CSc1nc(O)c(Cc2ccccc2)c(=O)n1-c1ccccc1)N1CCOCC1 ?
tim23-1 inh: inactive; NALP3 yeast inh: inactive; PfHsp90 set2: inactive; TIM10 inh: inactive; tim10-1 inh: inactive; NALP1 inh: 40

What do the screens show for `CCC(=O)NC(c1ccccc1)c1nc2ccccc2[nH]1` (stereo not given)?
tim23-1 inh: inactive; NALP3 yeast inh: inactive; PfHsp90 set2: inactive; TIM10 inh: inactive; tim10-1 inh: inactive; NALP1 inh: 25

How did COCCCN(C(=O)Cc1coc2cc(C)c(C)cc12)c1c(N)n(Cc2ccccc2)c(=O)[nH]c1=O do in these assays?
tim23-1 inh: inactive; NALP3 yeast inh: inactive; PfHsp90 set2: inactive; TIM10 inh: inactive; tim10-1 inh: inactive

Results for CC(=O)N1CCc2cc(S(=O)(=O)NC(Cc3ccccc3)C(=O)Nc3cc(C)ccn3)ccc21 (stereo not given) ?
tim23-1 inh: inactive; NALP3 yeast inh: inactive; PfHsp90 set2: inactive; TIM10 inh: inactive; tim10-1 inh: inactive; NALP1 inh: 38

Results for O=C(CCN1C(=O)/C(=C/c2cccs2)SC1=S)NC1=NCCS1 ?
PfHsp90 set2: 106; NALP1 inh: inactive

What do the screens show for `O=c1[nH]c2cc3c(cc2cc1C(c1nnnn1Cc1ccccc1)N1CCN2CCCC2C1)OCCO3` (stereo not given)?
tim23-1 inh: inactive; NALP3 yeast inh: inactive; PfHsp90 set2: inactive; TIM10 inh: inactive; tim10-1 inh: inactive; NALP1 inh: 29.3

What do the screens show for `Cc1ccc(S(=O)(=O)N2C(=O)CCC2C(=O)NCc2ccco2)cc1` (stereo not given)?
tim23-1 inh: inactive; NALP3 yeast inh: inactive; TIM10 inh: inactive; tim10-1 inh: inactive; NALP1 inh: 40.3

Assay outcomes from PubChem.
